# Data published in the supplement of paper PMC8728848.
# About 410 targets per protein were measured; listed, in parts, are those with the strongest signals and a random draw of the rest.
# B1: FliC (Clostridium difficile) (protein)
# chain: MRVNTNVSALIANNQMGRNVNGQSKSMEKLSSGVRIKRAADDAAGLAISEKMRAQIKGLDQAGRNVQDGISVVQTAEGSLEETGNILQRMRTLSLQSANEINNTEEREKIADELTQLKDEIERISSSTEFNGKKLLDGTSSTIRLQVGASYGTNVSGTSNNNNEIKIQLVNTASIMASAGITTASIGSMKAGGTTGTDAAKTMVSSLDAALKSLNSSRAKLGAQQNRLESTQNNLNNTLENVTAAESRIRDTDVASEMVNLSKMNILVQASQSMLAQANQQPQGVLQLLG
# How the values were obtained:
# Assay in all cases: glycan array binding signal (z-score within array); higher = stronger binding
# Settings in all cases: glycan notation: IUPAC condensed, linker removed
# [1] = biological target: Fuc(a1-2)Gal(b1-3)GalNAc(a1-3)[Fuc(a1-2)]Gal(b1-4)Glc
# How it was run: (§1)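 Columns mapping to the same glycan were averaged after glycan names were converted to IUPAC-condensed notation. The data come from 3228 arrays in the Consortium for Functional Glycomics database, limited to those with an available protein sequence. Binding is reported as a within-array Z-score averaged across arrays of one protein sequence and across linkers.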
# [2] = biological target: Fuc(a1-2)Gal(b1-3)[Fuc(a1-4)]GlcNAc(b1-2)Man(a1-3)[Fuc(a1-2)Gal(b1-3)[Fuc(a1-4)]GlcNAc(b1-2)Man(a1-3)]Man(b1-4)GlcNAc(b1-4)GlcNAc
# How it was run: as §1
# [3] = biological target: Fuc(a1-2)Gal(b1-4)GlcNAc(b1-3)Gal(b1-4)GlcNAc(b1-2)Man(a1-3)[Fuc(a1-2)Gal(b1-4)GlcNAc(b1-3)Gal(b1-4)GlcNAc(b1-2)Man(a1-6)]Man(b1-4)GlcNAc(b1-4)GlcNAc
# How it was run: as §1
# [4] = biological target: Fuc(a1-2)Gal(b1-4)[Fuc(a1-3)]GlcNAc(b1-2)[Fuc(a1-2)Gal(b1-4)[Fuc(a1-3)]GlcNAc(b1-4)]Man(a1-3)[Fuc(a1-2)Gal(b1-4)[Fuc(a1-3)]GlcNAc(b1-2)Man(a1-6)]Man(b1-4)GlcNAc(b1-4)GlcNAc
# How it was run: as §1
# [5] = biological target: Fuc(a1-2)Gal6S(b1-3)GlcNAc6S
# How it was run: as §1
# Fuc(a1-2)[Gal(a1-3)]Gal = biological target: Fuc(a1-2)[Gal(a1-3)]Gal
# How it was run: as §1
# [6] = biological target: Fuc(a1-2)[Gal(a1-3)]Gal(b1-3)GlcNAc(b1-3)GalNAc
# How it was run: as §1
# [7] = biological target: Fuc(a1-2)[GalNAc(a1-3)]Gal(b1-3)GlcNAc(b1-2)Man(a1-3)[Fuc(a1-2)[GalNAc(a1-3)]Gal(b1-3)GlcNAc(b1-2)Man(a1-6)]Man(b1-4)GlcNAc(b1-4)[Fuc(a1-6)]GlcNAc
# How it was run: as §1
# [8] = biological target: Fuc(a1-2)[GalNAc(a1-3)]Gal(b1-3)GlcNAc(b1-6)GalNAc
# How it was run: as §1
# [9] = biological target: Fuc(a1-2)[GalNAc(a1-4)]Gal(b1-4)GlcNAc
# How it was run: as §1
# [10] = biological target: Fuc(a1-3)[Gal(b1-4)]GlcNAc(b1-3)Gal(b1-4)[Fuc(a1-3)]GlcNAc(b1-3)Gal(b1-4)[Fuc(a1-3)]GlcNAc
# How it was run: as §1
# [11] = biological target: Gal(a1-3)Fuc(a1-2)Gal(b1-4)GlcNAc(b1-3)[Gal(a1-3)Fuc(a1-2)Gal(b1-4)GlcNAc(b1-6)]GalNAc
# How it was run: as §1
# Gal(a1-3)Gal(b1-3)GlcNAc = biological target: Gal(a1-3)Gal(b1-3)GlcNAc
# How it was run: as §1
# [12] = biological target: Gal(a1-3)Gal(b1-4)GlcNAc(b1-2)Man(a1-3)[Gal(a1-3)Gal(b1-4)GlcNAc(b1-2)Man(a1-6)]Man(b1-4)GlcNAc(b1-4)GlcNAc
# How it was run: as §1
# [13] = biological target: Gal(a1-4)Gal(b1-3)GlcNAc(b1-2)Man(a1-3)[Gal(a1-4)Gal(b1-3)GlcNAc(b1-2)Man(a1-6)]Man(b1-4)GlcNAc(b1-4)GlcNAc
# How it was run: as §1
# [14] = biological target: Gal(a1-4)Gal(b1-4)GlcNAc(b1-3)Gal(b1-4)Glc
# How it was run: as §1
# [15] = biological target: Gal(b1-3)GlcNAc(a1-6)Gal(b1-4)GlcNAc
# How it was run: as §1
# Gal(b1-3)GlcNAc6S = biological target: Gal(b1-3)GlcNAc6S
# How it was run: as §1
# [16] = biological target: Gal(b1-3)[Neu5Ac(a2-6)]GlcNAc(b1-4)Gal(b1-4)Glc
# How it was run: as §1
# [17] = biological target: Gal(b1-4)GlcNAc(b1-2)Man(a1-3)Man(b1-4)GlcNAc(b1-4)GlcNAc
# How it was run: as §1
# [18] = biological target: Gal(b1-4)GlcNAc(b1-2)Man(a1-3)[Gal(b1-4)GlcNAc(b1-2)Man(a1-6)]Man(b1-4)GlcNAc(b1-4)GlcNAc
# How it was run: as §1
# [19] = biological target: Gal(b1-4)GlcNAc(b1-2)[Gal(b1-4)GlcNAc(b1-4)]Man(a1-3)[GlcNAc(b1-4)][Gal(b1-4)GlcNAc(b1-2)Man(a1-6)]Man(b1-4)GlcNAc(b1-4)GlcNAc
# How it was run: as §1
# [20] = biological target: Gal(b1-4)GlcNAc(b1-2)[Gal(b1-4)GlcNAc(b1-6)]Man(a1-6)[Gal(b1-4)GlcNAc(b1-2)Man(a1-3)]Man(b1-4)GlcNAc(b1-4)[Fuc(a1-6)]GlcNAc
# How it was run: as §1
# [21] = biological target: Gal(b1-4)GlcNAc(b1-3)Gal(b1-4)GlcNAc(b1-2)Man(a1-3)[Gal(b1-4)GlcNAc(b1-3)Gal(b1-4)GlcNAc(b1-2)Man(a1-6)]Man(b1-4)GlcNAc(b1-4)[Fuc(a1-6)]GlcNAc
# How it was run: as §1
# [22] = biological target: Gal(b1-4)GlcNAc(b1-3)Gal(b1-4)GlcNAc(b1-3)Gal(b1-4)GlcNAc(b1-2)Man(a1-3)[Gal(b1-4)GlcNAc(b1-3)Gal(b1-4)GlcNAc(b1-3)Gal(b1-4)GlcNAc(b1-2)Man(a1-6)]Man(b1-4)GlcNAc(b1-4)GlcNAc
# How it was run: as §1
# [23] = biological target: Gal(b1-4)GlcNAc(b1-3)Gal(b1-4)GlcNAc(b1-3)[Gal(b1-4)GlcNAc(b1-3)Gal(b1-4)GlcNAc(b1-6)]GalNAc
# How it was run: as §1
# Gal(b1-6)Gal = biological target: Gal(b1-6)Gal
# How it was run: as §1
# Gal3S(b1-4)Glc = biological target: Gal3S(b1-4)Glc
# How it was run: as §1
# Gal4S6S(b1-4)GlcNAc = biological target: Gal4S6S(b1-4)GlcNAc
# How it was run: as §1
binder,measurement,setting,value
B1,glycan array binding signal (z-score),[1],0.883
same,glycan array binding signal (z-score),[2],0.721
same,glycan array binding signal (z-score),[3],0.257
same,glycan array binding signal (z-score),[4],0.298
same,glycan array binding signal (z-score),[5],0.013
same,glycan array binding signal (z-score),Fuc(a1-2)[Gal(a1-3)]Gal,0.187
same,glycan array binding signal (z-score),[6],0.173
same,glycan array binding signal (z-score),[7],1.26
same,glycan array binding signal (z-score),[8],-0.176
same,glycan array binding signal (z-score),[9],-0.165
same,glycan array binding signal (z-score),[10],-0.069
same,glycan array binding signal (z-score),[11],-0.356
same,glycan array binding signal (z-score),Gal(a1-3)Gal(b1-3)GlcNAc,4.21
same,glycan array binding signal (z-score),[12],8.29
same,glycan array binding signal (z-score),[13],4.1
same,glycan array binding signal (z-score),[14],0.243
same,glycan array binding signal (z-score),[15],-0.584
same,glycan array binding signal (z-score),Gal(b1-3)GlcNAc6S,-0.373
same,glycan array binding signal (z-score),[16],-0.467
same,glycan array binding signal (z-score),[17],-0.407
same,glycan array binding signal (z-score),[18],0.049
same,glycan array binding signal (z-score),[19],-0.113
same,glycan array binding signal (z-score),[20],0.28
same,glycan array binding signal (z-score),[21],2.39
same,glycan array binding signal (z-score),[22],2.15
same,glycan array binding signal (z-score),[23],2.33
same,glycan array binding signal (z-score),Gal(b1-6)Gal,0.447
same,glycan array binding signal (z-score),Gal3S(b1-4)Glc,-0.03
same,glycan array binding signal (z-score),Gal4S6S(b1-4)GlcNAc,-0.316
